From ChEMBL document CHEMBL4513145, “CO-ADD screening of Biotechnology Research Centre (C.R.B.t) (Algeria) compounds” come the findings set out here.

Where “and” joins values, the source holds several entries; their conditions need not be identical. Identical values can stand only once. Entries with a potency or affinity are not part of this list.

For the assay, the system named is Escherichia coli. Conditions: Concentration 32 ug.mL-1; ASSAY_TEST Inhibition of Bacterial Growth; detection method Absorption (OD600); MEDIA CAMHB; plate type 384well; NBS; CORNING #3640; time 18 hr, 32 ug/mL.
A word on the Inhibition: it is the drop in the measured response relative to a control, in per cent. As for `Cc1ccc(S(=O)(=O)N2CC(Cc3ccccc3)C(=O)N2S(=O)(=O)c2ccc(C)cc2)cc1` (configuration not stated), the Inhibition is -8.26% and -4.89%.
In the case of `O=C1ON(C(=O)OCc2ccccc2)CC1Cc1ccccc1` (configuration not stated), the Inhibition was -4.21% and -4.06%.
As for `CC(C)(C)OC(=O)N1C(O)C(Cc2ccccc2)CN1S(=O)(=O)c1ccc([N+](=O)[O-])cc1` (configuration not stated), the figure is 1.32% and -2.18% and -0.91%; as for `CC(C)(C)OC(=O)N1C(=O)C(Cc2ccccc2)CN1S(=O)(=O)c1ccc([N+](=O)[O-])cc1` (configuration not stated), -5.13% and -6.6% and -4.72%; as for `Cc1ccc(S(=O)(=O)N2CC(C)C(=O)N2S(=O)(=O)c2ccc(C)cc2)cc1` (configuration not stated), -5.27% and -6.97%.
With `CC1CN(S(=O)(=O)c2ccc([N+](=O)[O-])cc2)N(C(=O)OC(C)(C)C)C1=O` (configuration not stated) the figure was -2.77% and -4.85% and -5.54%; with `CC1CN(C(=O)OCc2ccccc2)OC1=O` (configuration not stated), -4.89% and -2.17% and -2.01%.
